The results in this text go back to PubChem BioAssay AID504773 (Broad Institute, 2011).

The target of this assay is Golgi-associated PDZ and coiled-coil motif-containing protein (Homo sapiens) (UniProt Q9HD26). Put plainly: CAL PDZ peptide-binding inhibitors, dose response, biochemical, fluorescence polarization, Cerulean-tagged CAL PDZ, cherry-picks (AID 504773). For orientation: Polarisation of emitted light reports the rotation of a fluorescent probe.

Structures are written as SMILES. Potency and affinity values are given separately. The source made the active and inactive calls.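 How the source made its calls: active means polarization signal falls with dose and the fitted half-maximal concentration is at or below ten times the sample's top valid dose; inconclusive means flat curve at 30 to 70% inhibition, or poor fit; inactive means signal rises, flat within 30%, or potency beyond limit.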

Consider `Cc1[nH]c2ccccc2c1C(=O)CSc1nc2ncc(Cl)cc2[nH]1`, for which the call was inactive.

As for `S=C(NCCc1ccccc1)N1CCn2cccc2C1c1cccnc1` (configuration not stated), the compound was classed as inactive.

Regarding `CCC(=O)Nc1ccc(S(=O)(=O)NCc2ccco2)cc1`, the compound was called inactive.

Consider `COc1ccc(CC(=O)NNC(=O)CCc2ccccc2)cc1OC`, for which the compound was classed as inactive.

As to `CC1(C2CC2)NC(=O)N(CC(=O)NCC(=O)Nc2ccc(F)c(F)c2F)C1=O` (configuration not stated), the call was inactive.

For the compound `CCOC(=O)NC(=O)COC(=O)CCCSc1nc2ccccc2s1`, the compound was called inactive.

On to `CC(=O)NC(Cc1ccccc1)C(C)=O` (configuration not stated), for which the result was inactive.

In the case of `Nc1nc2ccccc2cc1S(=O)(=O)c1ccccc1`, the compound was classed as inactive.

Regarding `Cc1ccc(-c2[nH]c3ccccc3c2SCCN)cc1`, the outcome was inactive.

In the case of `Oc1ccc(/C=N\Nc2nncc(-c3ccccc3)n2)cc1`, the result was inactive.

Take `Cn1nc(C(=O)N2CCCc3ccccc32)c2ccccc2c1=O`: the result was inactive.

As to `CSc1ccc(CNCCCSc2ncccn2)cc1`, the compound was called inactive.

With `COc1ccc(/C=C/C(=O)Nc2ccc3nc4n(c(=O)c3c2)CCCC4)cc1OC`, the result was inactive.

As to `Cc1cc(NC(=O)Cc2ccc(Br)cc2)no1`, the outcome was inactive.

Take `O=C(c1cccc(Oc2c(Cl)cccc2[N+](=O)[O-])c1)N1CCOCC1`: the compound was called inactive.

As for `c1ccc(C2Nc3ccccc3Oc3ccccc32)cc1` (configuration not stated), the outcome was inactive.

For the compound `CC(C)CNC(=O)CN1C(=O)NC(Cc2c[nH]c3ccccc23)C1=O` (configuration not stated), the result was inactive.

Regarding `Cc1cccc(NC(=O)Cn2cnc3c(oc4ccccc43)c2=O)c1C`, the compound was called inactive.

Take `C(=C/c1nccc2c1[nH]c1ccccc12)/c1ccc2c(c1)OCO2`: the compound was classed as inactive.

Consider `O=C(COc1ccccc1)N1CCCCCCC1`, for which the call was inactive.

`CN(Cc1nccn1C)C(=O)c1cc(COc2ccc3ncccc3c2)on1`: the call was inactive.

As to `Cc1ccccc1CN(C)C(C)C(=O)Nc1ccccc1F` (configuration not stated), the call was inactive.

Turning to `COCC(=O)NNC(=O)c1ccc(OC)cc1`, the outcome was inactive.

In the case of `CCOC(=O)c1ccc(NC(=S)N2CCCC(C(=O)N3CCCC3)C2)cc1` (configuration not stated), the call was inactive.

With `O=C(CN1CC[n+]2c(-c3cccs3)csc21)c1ccc(-c2ccccc2)cc1`, the compound was classed as inactive.

As to `COc1ccc(CCn2c(=S)[nH]c3ccc(N4CCOCC4)cc3c2=O)cc1OC`, the outcome was inactive.

Take `CN(c1nc(-c2ccc(Br)cc2)cs1)C1CCS(=O)(=O)C1` (configuration not stated): the call was inactive.

Take `O=C(NC12CC3CC(CC(C3)C1)C2)c1ccco1`: the outcome was inactive.

In the case of `O=C(c1ccccc1)C(CCc1ccccn1)CCc1ccccn1`, the call was inactive.

For the compound `CCOc1ccc(NC(=O)c2nsc(Cl)c2Cl)cc1`, the call was inactive.

As to `O=C(c1cc2cc([N+](=O)[O-])ccc2oc1=O)N1CCN(C2CCCCC2)CC1`, the compound was called inactive.

In the case of `Cc1ccc(-c2nc3ccccc3c(=O)o2)cc1`, the outcome was inactive.

As for `COc1ccc(C(=O)Nc2ccc(S(=O)(=O)N3CCCC3)cc2)cc1[N+](=O)[O-]`, the outcome was inactive.

In the case of `CCCCOc1ccc(C(=O)N2CCNC(=O)C2CC(=O)OC(C)C)cc1` (configuration not stated), the result was inactive.

For `CCN(CC)CCC(=O)N1c2ccccc2CCc2ccc(NC(=O)OC(C)C)cc21`, the outcome was inactive.

For the compound `O=C(NCCc1ccccc1)C1CCC(=O)N(CCCN2CCCC2=O)C1` (configuration not stated), the outcome was inactive.

As to `Cc1cccc(N(Cc2cc(=O)[nH]c3ccccc23)C(=O)C(C)C)c1`, the compound was called inactive.

Take `O=C(O)CC1(CC(=O)Nc2ccc(Br)cc2)CCCCC1`: the result was inactive.

Consider `CC1CCC(NC(=O)c2ccc3c(c2)S(=O)(=O)c2ccccc2C3=O)CC1` (configuration not stated), for which the outcome was inactive.

Take `Cc1ccc(C(=O)NC(=S)N2CCN(c3cc(C)ccc3C)CC2)cc1`: the result was inactive.

With `CC(C)(C)OC(=O)N[C@@H](Cc1c[nH]c2ccccc12)c1nnc(SCC(N)=O)o1`, the result was inactive.

For the compound `CCC(C)NC(=O)C1CCCN(C(=O)Nc2ccc(F)cc2)C1` (configuration not stated), the call was inactive.

As to `CO[C@H]1O[C@H](C)[C@@H](O)C[C@H]1NC(=O)OCc1ccccc1`, the outcome was inactive.

Consider `Cc1ccc2nc(NS(C)(=O)=O)sc2c1`, for which the call was inactive.

In the case of `CCN(CC)S(=O)(=O)c1ccc2nc(NC(=O)c3ccco3)sc2c1`, the outcome was inactive.

As to `C(=N\N1CCOCC1)/c1nc(-c2ccccc2)n2ccccc12`, the compound was classed as inactive.

As to `CN(CC1CCCO1)S(=O)(=O)c1ccc(C(=O)Nc2ccc([N+](=O)[O-])cc2)cc1` (configuration not stated), the result was inactive.

On to `O=C1c2ccccc2C(O)N1c1ccccc1` (configuration not stated), for which the call was inactive.

For the compound `Cc1cc(=O)n2c3ccccc3n(CC(O)CN3CCN(CCO)CC3)c2c1C#N` (configuration not stated), the call was inactive.

For `O=S(=O)(/N=C(/Nc1ccc(Cl)c(S(=O)(=O)N2CCOCC2)c1)c1ccc(F)cc1)c1ccccc1`, the outcome was inactive.

`O=C1CN(C(=O)CC2C(=O)NCCN2Cc2ccccc2C(F)(F)F)CCN1` (configuration not stated): the call was inactive.

For the compound `CCOc1ccc(C(=O)NCC(=O)N2CCC(C)CC2)cc1OCC`, the outcome was inactive.

In the case of `CC1CCN(CCCNC(=O)c2ccc3c(=O)n(Cc4ccc(Cl)cc4)c(=S)[nH]c3c2)CC1`, the compound was classed as inactive.

Consider `O=C(Nc1cc(Cl)ccc1N1CCOCC1)c1ccc2c(c1)OCCO2`, for which the result was inactive.

For `O=[N+]([O-])c1ccccc1S(=O)(=O)NC1CCCCCCC1`, the compound was classed as inactive.

In the case of `O=C(COC(=O)c1ccc(Cl)nc1)Nc1ccc(N2CCCCC2)cc1`, the outcome was inactive.

On to `CCOc1ccc(S(=O)(=O)N2CCCCC2)c(C)c1C`, for which the outcome was inactive.

On to `Cc1ccc(CNC2CCCCC2)s1`, for which the result was inactive.

As to `O=C(NCc1ccccn1)c1ccc(NS(=O)(=O)c2ccccc2)cc1`, the call was inactive.

In the case of `O=C(OCC(=O)N1CCOCC1)c1ccc[nH]c1=O`, the compound was called inactive.

Turning to `CCC(C)(C)NC(=O)CSc1nc(Cc2ccccc2)nc2ccccc12`, the outcome was inactive.

On to `O=C(Oc1c(CN2CCOCC2)cc(Cl)c2cccnc12)c1ccc(F)cc1`, for which the compound was classed as inactive.

Take `CCCn1cnc2c(SCCc3ccccc3)nc(N)nc21`: the compound was classed as inactive.

With `COc1ccc(CN2CCCC(N3CCN(c4cccc(Cl)c4)CC3)C2)cc1OC` (configuration not stated), the outcome was inactive.

`O=C(NNC(=S)NC(=O)c1ccc(Br)cc1)c1ccc([N+](=O)[O-])cc1`: the compound was classed as inactive.

For `c1cc(-c2nnc(-c3ccncc3)o2)ccn1`, the result was inactive.

`O=C(O)CCCC(=O)N1N=C(c2ccccc2)CC1c1ccc2c(c1)OCO2` (configuration not stated): the compound was called inactive.

Turning to `COc1cc(Cl)c(CN2CCCC(CO)(Cc3cccc(Cl)c3)C2)cc1OC` (configuration not stated), the compound was called inactive.

For the compound `CCOC(=O)/C(N=Nc1ccc2c(c1)OCO2)=C(\C)O`, the call was inactive.

With `CCOC(=O)CCNC(=O)N1CCCC(CNS(=O)(=O)Cc2ccccc2)C1` (configuration not stated), the call was inactive.

As for `CCOC(=O)C1(CCOc2ccccc2)CCN(CC(O)CO)CC1` (configuration not stated), the compound was called inactive.

For the compound `O=C(OCC(=O)N1CCc2ccccc2C1)c1cccnc1Cl`, the compound was called inactive.

For `CCOc1c(Cl)cc(CNc2nnnn2C)cc1OC`, the outcome was inactive.

`Cn1c(CNC(=O)OC(C)(C)C)n[nH]c1=S`: the compound was classed as inactive.

Turning to `COc1cccc(CN2CCN(C3CSCCSC3)CC2CCO)c1` (configuration not stated), the compound was called inactive.

Consider `O=C(NNC(=O)c1c(F)cccc1F)c1sccc1-n1cccc1`, for which the call was inactive.

As for `Cc1ccc(CN2CCN(Cc3nc4ccccc4nc3C)CC2CCO)cc1` (configuration not stated), the result was inactive.

With `CCC(=O)c1ccc(N2CCC(C)CC2)c(F)c1`, the call was inactive.

As for `COc1cc(NC(=O)c2cccs2)ccc1NC(=O)c1ccccc1Cl`, the compound was called inactive.

On to `C/C(=N/N1CCN(c2ccccn2)CC1)c1ccc([N+](=O)[O-])cc1`, for which the compound was called inactive.

For `CCCOc1ccc(S(=O)(=O)Nc2ccccn2)c2ccccc12`, the call was inactive.

Consider `O=C(c1ccc([N+](=O)[O-])cc1)N1CCC(Cc2ccccc2)CC1`, for which the call was inactive.

In the case of `COc1ccc2ccccc2c1CN(C)Cc1ccccc1`, the outcome was inactive.

As for `COc1ccc(CSc2ncnc3sccc23)cc1F`, the compound was called inactive.

For `COc1ccc(/C=N/N2CCN(c3ccccc3OC)CC2)cc1Br`, the result was inactive.

Regarding `Cc1c(Cl)c(C(F)(F)F)nn1CC(=O)NCc1ccco1`, the compound was called inactive.

With `COc1ccc(C(=O)NC2(C(F)(F)F)C(=O)Nc3c2c(=O)[nH]c(=O)n3CCc2ccc(OC)c(OC)c2)cc1` (configuration not stated), the call was inactive.

As to `CCOC(=O)CCC(=O)Nc1ccc(S(=O)(=O)N2CCC(C)CC2)cc1`, the call was inactive.

As to `N/C(=N\OC(=O)Cc1ccccc1[N+](=O)[O-])c1cccnc1`, the call was inactive.

`CCOC(=O)c1nc(NCCc2ccccc2)sc1C`: the compound was classed as inactive.

On to `Cc1ccc(NC(=O)CN(C)CC(=O)Nc2cccc(F)c2)cc1S(=O)(=O)N1CCCCCC1`, for which the call was inactive.

On to `Cc1cc(C)nc(/N=C(\N)N2CCc3ccccc32)n1`, for which the compound was called inactive.
